Our source for the outcome and AC50 values is PubChem BioAssay (EPA / NIEHS).

The structures appear in SMILES notation. Records with an inconclusive call do not appear. Where a structure was tested more than once in an assay, its records may differ in their call. Active and inactive are the calls of the source. How the source made its calls: active means hit-call score of the fitted dose curve at least 0.9, where 1 is the maximum; inconclusive means response in the unintended direction; inactive means score below 0.9.

The target in the assay is Retinoic acid receptor alpha (Homo sapiens) (UniProt P10276). The assay is described as follows: ATG_RARa_TRANS: Attagene TRANS-FACTORIAL HepG2 Assay for human Retinoic Acid Receptor alpha (RARa) (AID 2283005).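 On AC50: potency for increased reporter signal meaning RARa activation over DMSO.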 The protocol: ATG_TRANS is a cell-based, multiplexed-readout assay that uses HepG2, a human liver cell line, with measurements taken at 24 hours after chemical dosing in a 24-well plate.ATG_RARa_TRANS is one of 30 assay component(s) measured or calculated from the ATG_TRANS assay. It is designed to make measurements of mRNA induction, a form of inducible reporter, as detected with fluorescence intensity signals by Reverse transcription polymerase chain reaction (RT-PCR) and Capillary electrophoresis technology.Data from the assay component ATG_RARa_TRANS was analyzed into 1 assay endpoint. This assay endpoint, ATG_RARa_TRANS, was analyzed in the positive analysis fitting direction relative to DMSO as the negative control and baseline of activity. Using a type of inducible reporter, measures of mRNA for gain-of-signal activity can be used to understand the reporter gene at the transcription factor-level as they relate to the gene RARA. Furthermore, this assay endpoint can be referred to as a primary readout, because this assay has produced multiple assay endpoints where this one serves a reporter gene function. To generalize the intended target to other relatable targets, this assay endpoint is annotated to the nuclear receptor intended target family, where the subfamily is non-steroidal.
Chain of Retinoic acid receptor alpha (Homo sapiens) (P10276 whole entry, looked up): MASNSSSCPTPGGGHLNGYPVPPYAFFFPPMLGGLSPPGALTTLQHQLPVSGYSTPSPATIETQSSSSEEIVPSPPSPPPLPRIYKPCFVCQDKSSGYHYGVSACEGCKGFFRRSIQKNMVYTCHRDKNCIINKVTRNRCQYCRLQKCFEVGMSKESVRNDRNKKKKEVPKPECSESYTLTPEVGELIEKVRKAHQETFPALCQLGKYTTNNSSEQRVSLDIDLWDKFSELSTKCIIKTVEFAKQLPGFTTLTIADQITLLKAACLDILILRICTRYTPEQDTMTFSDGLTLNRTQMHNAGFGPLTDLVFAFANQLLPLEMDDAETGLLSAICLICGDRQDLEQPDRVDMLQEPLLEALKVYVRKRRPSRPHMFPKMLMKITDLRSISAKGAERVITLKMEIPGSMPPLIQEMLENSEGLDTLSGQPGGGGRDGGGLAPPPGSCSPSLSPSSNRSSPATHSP
Human liver HepG2 cells are transiently transfected with multiple reporter transcription units (MRTUs) in 6-well plates using FuGene 6 reagent (Roche; 3 ml FuGene/1 mg DNA). The MRTU constructs are regulated by a cis-regulating element (promoter). […] A major difference between the CIS and TRANS system is that in CIS activities of endogenous TFs are measured, whereas the TRANS assay evaluates changes in activities of exogenous, chimeric NR-Gal4 proteins. […] At the end of 24 hour incubation, total RNA was isolated using TriZol reagent (Invitrogen). The isolated RNA is then reverse-transcribed using oligo(dT) primer and Mo-MLV reverse transcriptase (Invitrogen) with DNAse I (Ambion) treatment for 30 min. The one-tenth of the produced cDNA was amplified by PCR using Taq DNA polymerase (Invitrogen) and two reporter sequence-specific primers. The PCR products were fluorescently labeled by primer extension with 6-arboxyfluorescein (6-FAM) 5'-labeled reporter sequence-specific primer (2 min at 95 C, 20 s at 68 C and 10 min at 72 C) and these products were digested with 5U of HpaI (New England Biolabs) for 2h at 37 C. The fragments were purified using Qiaquick PCR columns (Qiagen), analyzed on an ABI 3130xL genetic analyzer (Applied Biosystems) with peak positions identified by using a set of X-rhodamine (ROX)-labeled MapMarker1000 molecular weight standards (BioVentures). The raw capillary electrophoresis data was processed using Attagraph software (Attagene).
Turning to `O=C1OC2(c3ccccc31)c1cc(Br)c(O)c(Br)c1Oc1c2cc(Br)c(O)c1Br`, the compound was called inactive. For `CC(=O)CC(C)(C)O`, the outcome was inactive.

As for `CC(O)C(=O)O` (configuration not stated), the compound was called inactive. Turning to `OCCC(F)(F)C(F)(F)C(F)(F)C(F)(F)C(F)(F)C(F)(F)F`, the compound was classed as inactive. For the compound `CC[C@H](C)[C@@H](C(=O)O)n1sc2ccccc2c1=O`, the call was inactive. For the compound `CC(C)(C)c1ccc(O)c(C(C)(C)C)c1`, the compound was classed as inactive. Turning to `COc1cc(CCC(=O)CC(=O)CCc2ccc(O)c(OC)c2)ccc1O`, the compound was called inactive. Turning to `CCCCCCCCCCCCc1ccccc1S(=O)(=O)O`, the result was inactive. On the same count and under the same terms, to `CCCOC(=O)c1ccc(O)cc1` belongs “inactive”. In the case of `CCc1nn(C2CCCCC2)c2cc(C3(C#N)CCC(C(=O)O)CC3)ccc12` (configuration not stated), the result was inactive. Regarding `CCOC(=O)CC(O)(CC(=O)OCC)C(=O)OCC`, the outcome was inactive. Still for that read-out and setting: to `CCC(=C(c1ccc(O)cc1)c1ccc(OCCN(C)C)cc1)c1ccccc1` belongs “inactive”; to `O=C(O)Cc1cc(I)c(Oc2cc(I)c(O)c(I)c2)c(I)c1`, “inactive”; to `O=C(O)c1ccccc1C(c1ccc(O)cc1)c1ccc(O)cc1`, “inactive”. As for `CC(C)(C)c1cccc(C(C)(C)C)c1O`, the call was inactive. For the compound `CC(C)CCCCCCOC(=O)CCCCC(=O)OCCCCCCC(C)C`, the result was inactive. For `COC(=O)CCCCC(=O)OC`, the compound was classed as inactive. Turning to `NC(=O)N1C(=O)C(C(=O)c2cc(Cl)cs2)c2cc(F)c(Cl)cc21` (configuration not stated), the compound was called inactive. The AC50 is the midpoint of the concentration-response curve, whichever way the signal moves. Regarding `CCCCCCCCCCCCCC[N+](C)(C)C`, the AC50 is 48.5 µM (active) and the call was inactive. Regarding `C#C[C@]1(O)CC[C@H]2[C@@H]3CCC4=CC(=O)CC[C@@H]4[C@H]3CC[C@@]21C`, the compound was called inactive.

Take `c1ccc2cc3c(ccc4ccccc43)cc2c1`: the result was inactive. Take `Cc1cc(C)c(O)c(C)c1`: the compound was called inactive. For the compound `NCC(F)(F)C(F)(F)C(F)(F)C(F)(F)C(F)(F)C(F)(F)C(F)(F)F`, the result was inactive. Turning to `CCCCC(CC)COC(=O)CCCCC(=O)OCC(CC)CCCC` (configuration not stated), the call was inactive.

Take `CC(O)CO` (configuration not stated): the compound was called inactive. `CN(C)C=O`: the compound was classed as inactive.
